In PubChem BioAssay (Tox21):
Records with an inconclusive call do not appear. The source made the active and inactive calls. The call rests on the fitted dose curve; in most records, active means well fitted curve in the direction sought with a large enough effect in the repeat runs; inconclusive means weak or mixed curves; inactive means no such curve, though single readings can be large; an effect the other way counts as inactive or inconclusive.

Legend:
[1] = biological target: Cytochrome P450 2C19 (Homo sapiens) (UniProt P33261); assay: Cytochrome P450 Family 2 Subfamily C Member 19 (CYP2C19) small molecule antagonists: luciferase reporter qHTS assay (AID 1671197); further: nearly all actives have a fitted effect of over 65% in size; on activity change, negative = inhibition: series mostly up to about 120 µM
Sequence of Cytochrome P450 2C19 (Homo sapiens) (P33261 whole entry, looked up): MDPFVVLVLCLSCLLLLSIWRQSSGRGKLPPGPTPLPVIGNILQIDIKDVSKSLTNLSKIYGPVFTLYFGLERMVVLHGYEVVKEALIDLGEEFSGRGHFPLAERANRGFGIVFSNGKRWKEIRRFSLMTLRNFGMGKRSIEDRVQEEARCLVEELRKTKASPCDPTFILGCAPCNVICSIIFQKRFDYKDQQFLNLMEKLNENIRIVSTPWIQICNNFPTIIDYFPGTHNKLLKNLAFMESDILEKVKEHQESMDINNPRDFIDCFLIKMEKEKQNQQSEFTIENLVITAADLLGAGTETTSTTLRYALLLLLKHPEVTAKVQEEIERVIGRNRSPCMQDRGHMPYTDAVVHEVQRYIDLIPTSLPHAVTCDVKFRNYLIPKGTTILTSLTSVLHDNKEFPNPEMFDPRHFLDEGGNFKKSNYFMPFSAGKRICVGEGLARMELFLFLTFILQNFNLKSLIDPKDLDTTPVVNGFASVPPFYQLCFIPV
Outline: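 Enzyme-substrate mix with proluciferin substrate (P450-Glo CYP2C19 system) preincubated with compounds 10 min at room temperature; NADPH regeneration solution added, 37C for 1 h; detection reagent stops reaction, luminescence read after 20 min. Ketoconazole positive control.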

[2] = biological target: Cytochrome P450 2C9 (Homo sapiens) (UniProt P11712); assay: Cytochrome P450 Family 2 Subfamily C Member 9 (CYP2C9) small molecule antagonists: luciferase reporter qHTS assay (AID 1671198); further: nearly all actives have a fitted effect of over 50% in size; on activity change, negative = inhibition: series mostly up to about 120 µM
Sequence of Cytochrome P450 2C9 (Homo sapiens) (P11712 whole entry, looked up): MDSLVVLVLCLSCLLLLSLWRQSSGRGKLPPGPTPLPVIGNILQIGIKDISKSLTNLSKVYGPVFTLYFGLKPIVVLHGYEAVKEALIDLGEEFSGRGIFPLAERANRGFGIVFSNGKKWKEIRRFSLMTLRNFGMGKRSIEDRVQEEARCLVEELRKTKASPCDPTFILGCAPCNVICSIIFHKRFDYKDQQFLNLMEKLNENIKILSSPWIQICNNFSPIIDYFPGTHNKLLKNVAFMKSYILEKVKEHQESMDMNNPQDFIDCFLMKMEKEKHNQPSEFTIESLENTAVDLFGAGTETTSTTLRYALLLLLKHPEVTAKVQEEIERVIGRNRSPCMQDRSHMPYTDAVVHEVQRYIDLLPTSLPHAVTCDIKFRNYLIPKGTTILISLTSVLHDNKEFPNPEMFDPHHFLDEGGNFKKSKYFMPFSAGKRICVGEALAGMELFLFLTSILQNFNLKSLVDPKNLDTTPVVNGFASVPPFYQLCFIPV
Outline: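 CYP2C9 activity was measured with a P450-Glo proluciferin substrate. Enzyme–substrate mix was held with compound for 10 min at room temperature, then NADPH regeneration solution was added for 1 h at 37C. Luciferin product was read as luminescence.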

[3] = biological target: Cytochrome P450 1A2 (Homo sapiens) (UniProt P05177); assay: Cytochrome P450 Family 1 Subfamily A Member 2 (CYP1A2) small molecule antagonists: luciferase reporter qHTS assay (AID 1671199); further: nearly all actives have a fitted effect of over 50% in size; on activity change, negative = inhibition: series mostly up to about 120 µM
Sequence of Cytochrome P450 1A2 (Homo sapiens) (P05177 whole entry, looked up): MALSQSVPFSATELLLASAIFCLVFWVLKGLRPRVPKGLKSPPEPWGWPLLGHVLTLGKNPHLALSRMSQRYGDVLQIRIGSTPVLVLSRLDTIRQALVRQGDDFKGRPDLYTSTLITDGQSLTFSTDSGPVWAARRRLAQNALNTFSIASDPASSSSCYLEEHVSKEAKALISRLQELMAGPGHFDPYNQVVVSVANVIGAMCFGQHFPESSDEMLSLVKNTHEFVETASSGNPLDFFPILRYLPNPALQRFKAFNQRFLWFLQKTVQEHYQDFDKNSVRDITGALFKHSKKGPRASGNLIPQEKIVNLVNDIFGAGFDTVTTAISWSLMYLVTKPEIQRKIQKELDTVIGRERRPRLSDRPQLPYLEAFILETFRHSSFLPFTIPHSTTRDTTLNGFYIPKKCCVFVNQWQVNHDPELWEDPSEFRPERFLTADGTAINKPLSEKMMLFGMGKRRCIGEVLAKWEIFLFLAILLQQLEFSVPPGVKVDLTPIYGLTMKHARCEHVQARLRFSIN
Outline: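 Steps: enzyme-substrate mix dispensed; test compounds and furafylline control pinned in; 10 min room temperature; NADPH regeneration solution added, 1 h; reaction stopped with luciferin detection reagent; luminescence read after 20 min.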

[4] = biological target: Voltage-gated inwardly rectifying potassium channel KCNH2 (Homo sapiens) (UniProt Q12809); assay: Human Ether-a-go-go-Related Gene (hERG) channel small molecule antagonists: fluorescence cell-based qHTS assay (AID 1671200); further: nearly all actives have a fitted effect of over 50% in size;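 on activity change, negative = inhibition: hERG-expressing U2OS cells given a thallium stimulus after FluxOR II dye loading; series mostly up to about 77 µM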
Sequence of Voltage-gated inwardly rectifying potassium channel KCNH2 (Homo sapiens) (Q12809 whole entry, looked up): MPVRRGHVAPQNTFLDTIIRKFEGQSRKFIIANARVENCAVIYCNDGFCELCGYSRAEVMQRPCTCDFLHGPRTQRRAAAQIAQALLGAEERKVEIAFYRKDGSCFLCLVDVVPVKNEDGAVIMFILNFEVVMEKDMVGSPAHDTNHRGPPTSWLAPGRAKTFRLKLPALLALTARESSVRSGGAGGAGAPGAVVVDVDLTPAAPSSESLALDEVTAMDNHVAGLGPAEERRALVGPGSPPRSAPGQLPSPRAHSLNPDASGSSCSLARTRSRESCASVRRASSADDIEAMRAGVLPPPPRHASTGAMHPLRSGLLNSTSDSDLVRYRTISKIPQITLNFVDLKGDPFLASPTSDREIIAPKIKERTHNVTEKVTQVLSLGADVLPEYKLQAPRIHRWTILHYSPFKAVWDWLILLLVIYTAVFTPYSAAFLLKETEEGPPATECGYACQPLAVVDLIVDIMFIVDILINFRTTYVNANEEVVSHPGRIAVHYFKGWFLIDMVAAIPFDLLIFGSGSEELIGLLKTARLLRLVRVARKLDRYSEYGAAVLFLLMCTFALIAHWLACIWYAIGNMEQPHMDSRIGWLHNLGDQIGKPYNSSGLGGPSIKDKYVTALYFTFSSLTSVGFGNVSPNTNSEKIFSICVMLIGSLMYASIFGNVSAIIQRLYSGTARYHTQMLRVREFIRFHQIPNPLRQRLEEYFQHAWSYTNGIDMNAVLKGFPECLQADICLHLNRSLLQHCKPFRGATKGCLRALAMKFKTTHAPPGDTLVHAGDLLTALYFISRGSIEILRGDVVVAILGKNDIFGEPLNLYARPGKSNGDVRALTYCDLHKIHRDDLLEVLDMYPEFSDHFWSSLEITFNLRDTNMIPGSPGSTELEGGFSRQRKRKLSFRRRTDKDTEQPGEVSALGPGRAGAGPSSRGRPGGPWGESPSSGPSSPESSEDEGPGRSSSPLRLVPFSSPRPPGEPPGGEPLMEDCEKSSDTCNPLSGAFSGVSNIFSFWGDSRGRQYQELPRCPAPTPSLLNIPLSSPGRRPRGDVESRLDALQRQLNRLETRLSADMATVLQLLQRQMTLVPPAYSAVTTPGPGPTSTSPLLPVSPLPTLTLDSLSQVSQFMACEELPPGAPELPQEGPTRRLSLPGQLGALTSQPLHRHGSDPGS
Outline: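 Thallium served as the potassium surrogate; its influx into dye-loaded U2OS cells carrying the channel was measured by fluorescence over 2 min.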

[5] = biological target: Cytochrome P450 3A4 (Homo sapiens) (UniProt P08684); assay: Cytochrome P450 Family 3 Subfamily A Member 4 (CYP3A4) small molecule antagonists: luciferase reporter qHTS assay (AID 1671201); further: nearly all actives have a fitted effect of over 50% in size; on activity change, negative = inhibition: series mostly up to about 120 µM
Sequence of Cytochrome P450 3A4 (Homo sapiens) (P08684 whole entry, looked up): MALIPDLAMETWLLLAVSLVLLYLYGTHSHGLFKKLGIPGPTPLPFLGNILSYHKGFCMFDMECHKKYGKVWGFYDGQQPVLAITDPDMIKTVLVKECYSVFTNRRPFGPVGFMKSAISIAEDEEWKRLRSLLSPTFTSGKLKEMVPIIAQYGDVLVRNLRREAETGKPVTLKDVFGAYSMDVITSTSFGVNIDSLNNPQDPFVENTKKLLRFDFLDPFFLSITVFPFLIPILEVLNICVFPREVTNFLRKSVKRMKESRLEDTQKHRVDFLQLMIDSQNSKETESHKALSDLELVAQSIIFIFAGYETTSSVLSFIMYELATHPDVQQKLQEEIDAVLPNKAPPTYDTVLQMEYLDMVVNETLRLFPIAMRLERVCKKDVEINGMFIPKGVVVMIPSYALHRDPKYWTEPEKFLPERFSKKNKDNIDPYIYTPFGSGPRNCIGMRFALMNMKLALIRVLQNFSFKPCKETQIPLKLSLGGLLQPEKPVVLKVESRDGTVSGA
Outline: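 Relative luminescence units after 20 min with luciferin detection reagent served as read-out. Beforehand, CYP3A4 turned over a proluciferin substrate for 1 h at room temperature with NADPH regeneration, following 10 min compound preincubation.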
On the % scale 0 is the no-effect control and ±100 the full control effect; potency means the concentration at half of the fitted maximal effect.

O=C(Nc1ccc([N+](=O)[O-])cc1)Nc1ccc([N+](=O)[O-])cc1
inactive: Potency [1] | Potency [2] | Potency [3] | Potency [4] | Potency [5]

CCC(C(=O)OCCN(CC)CC)c1ccccc1 (configuration not stated)
inactive: Potency [1] | Potency [2] | Potency [4] | Potency [5]
active: Potency [3] 11.5 µM

Fc1ccccc1[C@@H](F)COC1CCC(Nc2ncnc3[nH]ncc23)CC1 (some centres not stated)
inactive: Potency [3] | Potency [4] | Potency [5]
active: Potency [1] 79.6 µM | Potency [2] 31.7 µM

O=C(O)C(Cc1cc(I)c(O)c(I)c1)c1ccccc1 (configuration not stated)
active: Potency [2] 9.77 µM | Potency [3] 24.5 µM
inactive: Potency [1] | Potency [4] | Potency [5]

CN1C(=O)CC(C)(c2ccccc2)C1=O (configuration not stated)
inactive: Potency [1] | Potency [2] | Potency [3] | Potency [4] | Potency [5]

C[N+]1(C)CCC(=C(c2ccccc2)c2ccccc2)CC1
active: Potency [4] 8.49 µM
inactive: Potency [1] | Potency [2] | Potency [3] | Potency [5]

O=C(O)c1cccnc1C(=O)O
inactive: Potency [1] | Potency [2] | Potency [3] | Potency [4] | Potency [5]

C=CCCCCCCCCCCCCCCCC
inactive: activity change, negative = inhibition [1] 5.26% [at 10.5 µM] | activity change, negative = inhibition [2] 3.76% [at 10.5 µM] | activity change, negative = inhibition [3] -11.2% [at 10.5 µM] | activity change, negative = inhibition [4] -0.108% [at 6.97 µM] | activity change, negative = inhibition [5] 6.02% [at 10.5 µM]

Cc1oc(C)c(C(=O)Nc2ccccc2)c1C
active: Potency [1] 35.6 µM | Potency [2] 35.6 µM | Potency [3] 15.9 µM
inactive: Potency [4] | Potency [5]

N#C[C@@H]1C[C@@H]2C[C@@H]2N1C(=O)[C@@H](N)C12CC3CC(CC(O)(C3)C1)C2
inactive: Potency [1] | Potency [2] | Potency [3] | Potency [5]

Oc1cc(O)c(Cl)cc1Cl
inactive: Potency [1] | Potency [4]
active: Potency [2] 40.9 µM | Potency [3] 18.3 µM | Potency [5] 36.5 µM

CCCOc1ccc(S(=O)(=O)N2CCN(CC)CC2)cc1-c1nc2c(CC)n(Cc3ccccn3)nc2c(=O)[nH]1
inactive: Potency [3]
active: Potency [1] 71 µM | Potency [2] 3.17 µM | Potency [4] 21.9 µM | Potency [5] 0.399 µM

CC1=CC(O)CC(C)(C)C1 (configuration not stated)
inactive: Potency [1] | Potency [2] | Potency [3] | Potency [4] | Potency [5]

CCOC(=O)CC(=O)C(=O)OCC
active: Potency [1] 35.6 µM | Potency [2] 39.9 µM | Potency [3] 31.7 µM | Potency [4] 49 µM | Potency [5] 71 µM

CC(=O)Oc1ccc(C(=C2CCCCC2)c2ccc(OC(C)=O)cc2)cc1
inactive: Potency [3] | Potency [4] | Potency [5]
active: Potency [1] 9.77 µM | Potency [2] 9.77 µM

CCCCCCCCCCCC[N+](C)(C)CCCS(=O)(=O)[O-]
inactive: Potency [1] | Potency [2] | Potency [3] | Potency [4] | Potency [5]

CNC(=S)NC
active: Potency [3] 31.7 µM
inactive: Potency [1] | Potency [2] | Potency [4] | Potency [5]

CC(C)CCCCCOC(=O)CCCCC(=O)OCCCCCC(C)C
active: Potency [2] 63.3 µM | Potency [5] 35.6 µM
inactive: Potency [1] | Potency [3] | Potency [4]

CCCCCCCCCCOS(=O)(=O)O
inactive: Potency [1] | Potency [3] | Potency [4] | Potency [5]
active: Potency [2] 44.6 µM

O=C(O)c1ccc(CO)o1
active: Potency [3] 64.4 µM
inactive: Potency [1] | Potency [2] | Potency [4] | Potency [5]

NCC1CCCC(CN)C1 (configuration not stated)
inactive: Potency [1] | Potency [2] | Potency [3] | Potency [4] | Potency [5]

CCCCCCCC/C=C\CCCCCCCC(=O)OC
inactive: Potency [1] | Potency [2] | Potency [4] | Potency [5]
active: Potency [3] 31.8 µM

Oc1ccc(Nc2ccccc2)cc1
inactive: Potency [4] | Potency [5]
active: Potency [1] 20 µM | Potency [2] 28.3 µM | Potency [3] 31.7 µM

CNC(=O)N(c1ccccc1)c1ccccc1
active: Potency [3] 40.1 µM
inactive: Potency [1] | Potency [2] | Potency [5]

CC(=O)OCC(=O)[C@H]1CC[C@H]2[C@@H]3CCC4=CC(=O)CC[C@]4(C)[C@H]3CC[C@]12C
inactive: Potency [3] | Potency [4] | Potency [5]
active: Potency [1] 9.77 µM | Potency [2] 7.76 µM

CC(C)OCC1CO1 (configuration not stated)
inactive: Potency [1] | Potency [2] | Potency [3] | Potency [4] | Potency [5]

NC(=O)N(O)[C@@H]1C=C[C@H](Oc2cccc(Oc3ccc(F)cc3)c2)C1
active: Potency [1] 8.94 µM | Potency [2] 31.7 µM | Potency [3] 7.96 µM | Potency [5] 0.894 µM

Nc1nccs1
inactive: Potency [1] | Potency [2] | Potency [3] | Potency [4] | Potency [5]

CCCCCCCCCCCC(=O)[O][Sn]([CH2]CCC)([CH2]CCC)[O]C(=O)CCCCCCCCCCC
inactive: Potency [1] | Potency [2] | Potency [3] | Potency [4] | Potency [5]

C[Si]1(C)O[Si](C)(C)O[Si](C)(C)O1
inactive: Potency [1] | Potency [2] | Potency [3] | Potency [4] | Potency [5]
